Among the test systems are T-47D breast; BT-549 breast; MDA-MB-435 melanoma; SW-620 colon; MCF7 breast; HCT-116 colon; HCC-2998 colon; KM12 colon.
Holding throughout (test): NCI-60 one-dose screen, 48 h (100 = growth as untreated, 0 = no growth, -100 = all killed)
Details in all cases: 10 µM unless noted

The record followed here is PubChem BioAssay (NCI).

About 83,000 compounds went through this panel and 20% of them were active in at least one assay; those are over-represented in the sample as a whole.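 Single-concentration screen, 48 h exposure, 96-well plates. Endpoint: percent growth. Below 10 = active.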 Unmarked numbers belong to inactive results. Active and inactive are the calls of the source.

Take `CCOC(=O)Cn1c(C)c(/C=N/NC(=O)c2cc3c(ccc4ccccc43)o2)c2ccccc21`: the growth is 58.7% in the assay on T-47D breast; 35.3% with BT-549 breast; -11.4% (active) with MDA-MB-435 melanoma; 30.4% in the assay on SW-620 colon; 17% in the assay with MCF7 breast; 8.16% (active) with HCT-116 colon. Also, the growth in the assay with HCC-2998 colon was 31.3%; in the assay on KM12 colon, 15.6%.
Turning to `CCCCC1CCCC12NC(=O)NC2=O` (configuration not stated), the growth in the assay with T-47D breast is 91.7%; in the assay on BT-549 breast, 95.1%; with MDA-MB-435 melanoma, 109%; in the assay with SW-620 colon, 102%; in the assay with MCF7 breast, 105%; in the assay on HCT-116 colon, 99.4%. The growth in the assay on HCC-2998 colon is 96.9%; in the assay with KM12 colon, 106%.
Regarding `COc1cc(C2CC(c3cccc(Br)c3)=NN2C(C)=O)cc(OC)c1OC` (configuration not stated), the growth in the assay with T-47D breast is 69.7%; with BT-549 breast, -8.75% (active); with MDA-MB-435 melanoma, -51.2% (active); with SW-620 colon, 24.8%; with MCF7 breast it was 22.8%; in the assay on HCT-116 colon, 17.2%. Further, the growth with HCC-2998 colon is -31% (active); in the assay with KM12 colon, 16.9%.
On to `O=C(CCc1nnc(-c2c(Cl)cccc2Cl)o1)c1nc2ccccc2[nH]1`, for which the growth is 52% in the assay with T-47D breast; 56.3% in the assay with BT-549 breast; -0.531% (active) in the assay on MDA-MB-435 melanoma; 35.8% with SW-620 colon; 44.7% in the assay on MCF7 breast; 22.1% in the assay with HCT-116 colon. For the same compound, the growth in the assay on HCC-2998 colon was 65.9%; in the assay on KM12 colon it was 28.7%.
As for `Clc1ccc(C(/C=C/c2sc(Cl)nc2Cl)=N/Nc2cc(Cl)cc(Cl)c2)cc1`, the growth was 98.2% with T-47D breast; 115% with BT-549 breast; 101% with MDA-MB-435 melanoma; 106% in the assay with SW-620 colon; 100% in the assay with MCF7 breast; 106% in the assay with HCT-116 colon. In addition, the growth in the assay with HCC-2998 colon was 112%; in the assay with KM12 colon, 105%.
As to `N#Cc1cccc(NC(=O)c2cc(-c3ccc(F)cc3F)ccc2O)c1`, the growth in the assay on T-47D breast was 16.1%; in the assay on BT-549 breast it was 5.92% (active); with MDA-MB-435 melanoma it was 8.27% (active); in the assay on SW-620 colon, 18.8%; in the assay with MCF7 breast it was 3.66% (active); in the assay on HCT-116 colon it was 7.36% (active). Moreover, the growth with HCC-2998 colon is 26.5%; with KM12 colon, 7.89% (active).
Regarding `NCCNc1nc2ccccc2c2c(=O)c3cc(F)ccc3sc12`, the growth in the assay on T-47D breast is 88.7%; in the assay on BT-549 breast, 92.5%; with MDA-MB-435 melanoma, 58.6%; in the assay on SW-620 colon, -29.1% (active); in the assay on MCF7 breast, 52.6%; in the assay with HCT-116 colon, 22%. Further, the growth with HCC-2998 colon is 4.32% (active); with KM12 colon, 34.5%.
Regarding `Cc1nc(/N=C(\N)NC(=O)Nc2cccc(Cl)c2)sc1C`, the growth is 73.5% with T-47D breast; 71.7% with BT-549 breast; -13.5% (active) in the assay with MDA-MB-435 melanoma; 38.2% in the assay with SW-620 colon; 35.9% with MCF7 breast; 66.4% with HCT-116 colon. Moreover, the growth in the assay with HCC-2998 colon is 78.2%; in the assay with KM12 colon, 41.6%.
Take `COc1cc(/C=C/c2ccccc2)cc(OC)c1`: the growth in the assay on T-47D breast is 77.9%; in the assay on BT-549 breast it was 101%; in the assay with MDA-MB-435 melanoma it was 103%; with SW-620 colon, 100%; in the assay with MCF7 breast, 71.4%; in the assay on HCT-116 colon, 92.4%. The growth in the assay with HCC-2998 colon is 102%; with KM12 colon, 95.6%.
On to `CCN(CC)CCCNc1nc2ccccc2c2c(=O)c3cc(Cl)ccc3sc12`, for which the growth was 61.3% with T-47D breast; 91.2% in the assay on BT-549 breast; -4.23% (active) in the assay on MDA-MB-435 melanoma; 14.3% in the assay on SW-620 colon; 44.4% in the assay with MCF7 breast; 20.2% in the assay with HCT-116 colon. For the same compound, the growth was 26.5% in the assay on HCC-2998 colon and 27% in the assay on KM12 colon.
For `Cc1cccc(NCc2cn(-c3ccc(C(=O)O)cc3)nc2-c2ccc(C(=O)O)cc2)n1`, the growth in the assay on T-47D breast was 100%; with BT-549 breast, 104%; in the assay on MDA-MB-435 melanoma, 101%; with SW-620 colon, 99.9%; in the assay on MCF7 breast, 97.4%; with HCT-116 colon, 107%. For the same compound, the growth was 112% with HCC-2998 colon and 102% in the assay with KM12 colon.
Take `COc1cc2cc(Oc3ccc(NC(=O)Nc4cccc(C(F)(F)F)c4)cc3)c(C)nc2cc1OCCN1CCOCC1`: the growth in the assay with T-47D breast was 30.3%; with BT-549 breast it was 70.8%; in the assay on MDA-MB-435 melanoma, 30.4%; in the assay on SW-620 colon, 36.9%; with MCF7 breast, 9.35% (active); with HCT-116 colon, 17.4%. The growth was 89.2% in the assay on HCC-2998 colon and 29.8% in the assay on KM12 colon.
As to `CCCCCCN1C(=O)/C(=c2\sc3n(c2=O)C2C(NN=3)N(CC)C(=O)N2CC)c2ccccc21` (configuration not stated), the growth with T-47D breast is 16.2%; in the assay on BT-549 breast, 41.3%; in the assay with MDA-MB-435 melanoma, -49.2% (active); in the assay with SW-620 colon, -38.3% (active); with MCF7 breast, -10.4% (active); in the assay on HCT-116 colon it was -37.3% (active). Also, the growth in the assay with HCC-2998 colon was 83.5%; in the assay on KM12 colon it was 16.6%.
Turning to `Cc1ccc(/C=C(\C#N)n2nc3cccc(F)c3n2)cc1`, the growth in the assay with T-47D breast was 74%; in the assay with BT-549 breast, 102%; with MDA-MB-435 melanoma, 51.1%; with SW-620 colon, 94.3%; in the assay with MCF7 breast, 54.1%; in the assay on HCT-116 colon it was 70.7%. The results for the growth with HCC-2998 colon and in the assay with KM12 colon were 105% and 68.2%, respectively.
